In the library only some 18% were active in any assay of this set; here they are far more common.
TDP1 inh – inhibitors of human tyrosyl-DNA phosphodiesterase TDP1; hit rate 0.28% among 350,000; Potency, µM (doses to about 130 µM), for the others: at the top dose activity change, negative = inhibition, actives largely listed as inhibitors; recombinant TDP1, AlphaScreen DNA substrate cleavage; further: potency means the concentration at half of the fitted maximal effect; on the % scale 0 is the no-effect control and ±100 the full control effect; nearly all actives have a fitted effect of over 40% in size
Target sequence (Q9NUW8 whole entry, looked up): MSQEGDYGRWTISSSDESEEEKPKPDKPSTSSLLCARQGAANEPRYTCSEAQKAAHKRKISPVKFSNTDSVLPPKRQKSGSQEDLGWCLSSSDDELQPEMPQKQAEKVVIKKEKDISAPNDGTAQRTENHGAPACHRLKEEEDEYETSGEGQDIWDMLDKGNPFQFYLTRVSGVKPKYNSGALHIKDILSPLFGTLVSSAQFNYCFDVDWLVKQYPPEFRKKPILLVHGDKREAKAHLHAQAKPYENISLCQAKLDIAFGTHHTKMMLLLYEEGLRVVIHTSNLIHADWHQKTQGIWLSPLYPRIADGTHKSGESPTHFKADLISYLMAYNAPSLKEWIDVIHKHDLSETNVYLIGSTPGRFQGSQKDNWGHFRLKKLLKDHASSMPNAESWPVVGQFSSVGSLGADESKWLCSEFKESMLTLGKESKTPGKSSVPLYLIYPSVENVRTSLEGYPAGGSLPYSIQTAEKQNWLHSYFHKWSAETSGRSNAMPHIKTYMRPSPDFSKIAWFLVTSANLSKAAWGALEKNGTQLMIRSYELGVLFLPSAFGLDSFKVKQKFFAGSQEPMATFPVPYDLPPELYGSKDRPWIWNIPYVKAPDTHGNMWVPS
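AlphaScreen read-out: signal falls as enzyme removes the 3' tyrosine-FITC from a 5'-biotinylated DNA oligo (15 nM, 5 min, RT). Enzyme was E. coli-made recombinant Tdp1 at 1 nM, exposed to compound for 15 min beforehand; beads 10 ug/ml, 10 min.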
IL-1B inflam inh – inhibitors of inflammasome signaling (IL-1 beta secretion); THP-1 LPS/ATP IL-1B secretion, AlphaLISA, 16 h; active compounds read low; activity change, % at 57.5 µM; hit rate 4.7% among 360,000; AID 743279; in the data active means activity change below about -50%; inconclusive means mostly about -30% to -49%; further: on the % scale 0 is the no-effect control and ±100 the full control effect
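THP-1 cells pretreated 1 hr with compounds (up to 57.5 uM final), then stimulated with LPS (250 ng/mL final) plus ATP (1.25 mM final); secreted IL-1B measured by AlphaLISA after 16 hr, decreased signal indicating inhibition.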
HepG2 viability – counter-screen for TGF-b inhibitors: cytotoxicity in HepG2 cells; hit rate 0.76% among 410,000; AID 588856; Potency, µM (doses to about 46.1 µM), inactives show at the highest dose activity change, negative = cytotoxicity, hits mostly cytotoxic; HepG2 CAGA-GFP viability, ATP luminescence, 18 h; further: potency means the concentration at half of the fitted maximal effect
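HepG2 CAGA-GFP cells (1000/well, DMEM with 1% FBS) received compound, then TGF-beta at 500 pg/mL final, and were incubated 18 hours at 37 degrees C. Viability was read by CellTiter-Glo luminescence. Media-only wells were set as complete cell-killing and DMSO as no toxicity.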
TGFb inhibitor – TGF-b pathway inhibition. HepG2 CAGA-GFP TGF-b/SMAD3 reporter, GFP fluorescence, 18 h; TGF-beta stimulated, 500 pg/mL final. hit rate 1.2% among 410,000. Potency, µM (highest dose often 46.1 µM), for the others: at the highest dose activity, negative = inhibition, most hits filed as inhibitors. AID 588855; further: potency means the concentration at half of the fitted maximal effect; on the % scale 0 is the no-effect control and ±100 the full control effect; nearly all actives have a fitted effect of over 65% in size
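First, reporter cells (HEPG2 CAGA-GFP) rested 2 h at 37 degrees C. Next, compounds were pinned in and TGF-beta added to 500 pg/mL final. After 18 h, GFP was imaged per cell and summed per well.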
DT40 TDP1 no CPT – qHTS for Inhibitors of human tyrosyl-DNA phosphodiesterase 1 (TDP1): qHTS in cells in absence of CPT; Potency, µM (series often up to 46.2 µM), without a hit: top-dose activity change, negative = growth inhibition, usual class: inhibitors; hit rate 15% among 420,000; DT40 Tdp1-/- hTDP1 cells, no CPT, ATP luminescence, 48 h; AID 686978, 2013; further: potency means the concentration at half of the fitted maximal effect; on the % scale 0 is the no-effect control and ±100 the full control effect; nearly all actives have a fitted effect of over 55% in size
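Compound effects on proliferation are scored in DT40 Tdp1-/-;hTDP1 cells in the absence of CPT. ATP levels (CellTiter-Glo luminescence) are recorded after a ≥48 hr, 37 °C incubation.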
TDP1 cell CPT – growth inhibition of DT40 Tdp1-/-;hTDP1 cells with camptothecin (screen for TDP1 inhibitors) | chicken DT40 Tdp1-/-;hTDP1 cells + 20 nM CPT, ATP luminescence, 48 h | Potency, µM (doses to about 46.2 µM), for the others: at the highest dose activity change, negative = growth inhibition, usual class: inhibitors | hit rate 12% among 420,000 | AID 686979; further: potency means the concentration at half of the fitted maximal effect; on the % scale 0 is the no-effect control and ±100 the full control effect; nearly all actives have a fitted effect of over 55% in size
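Chicken DT40 Tdp1-/- cells stably complemented with human TDP1 were seeded at 400 cells/well in medium containing 20 nM camptothecin, exposed to pin-transferred compounds, and grown at 37 °C for at least 48 hr. Viability was read as ATP luminescence.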
An asterisk follows results filed as active; i = inactive; ? = inconclusive; / = no result given; ! = a repeat was not active; [ ] = another dose, or the depositor's remark. Unless noted, the call rests on the fitted dose curve; in most records, active means well fitted curve in the direction sought with a large enough effect; inconclusive means small, poorly fitted or top-dose-only effect, or another doubt; inactive means no such curve, though single readings can be large; an effect the other way counts as inactive or inconclusive.

SMILES	TDP1 inh	IL-1B inflam inh	HepG2 viability	TGFb inhibitor	DT40 TDP1 no CPT	TDP1 cell CPT
COc1ccc(C(Cl)=C(C=O)c2ccc(OC)c(OC)c2)cc1OC	/	?	-7.0%	?	?	?
Cc1nnc2c3ccccc3nc(Nc3ccccc3C(=O)O)n12	-2.5%	/	-17.9%	6.2%	?	?
O=C(NCCN1CCN(c2ccccc2)CC1)c1cccn2c(=O)c3cc(Cl)ccc3nc12	9.1%	20.2	2.1%	20.5%	18.4µM*	?
Fc1ccc(F)c(NC(=S)NCCc2ccccc2)c1	2.4%	-65.7*	-3.5%	-8.0%	16.4µM*	16.4µM*
CCN1C(=O)[C@H]2[C@@H](c3ccc(-c4ccc(OC)cc4)c(OC)c3)N[C@@](Cc3ccccc3)(C(=O)OC)[C@H]2C1=O	-6.9%	-15.6	-23.6%	-0.9%	?	?
CCOC(=O)c1ccc2ncc(-c3ccccc3)nc2c1	5.7%	49.9	2.51µM*	2.0%	0.1%	2.0%
Cc1c(C(C)C)c(=O)n(-c2ccc(S(=O)(=O)N3CCOCC3)cc2)n1C	-2.6%	27.1	-24.3%	3.6%	-19.3%	0.2%
Cn1c(=O)c2cc(NC(=S)NC3CCCCC3)ccc2n1Cc1cccc(C(F)(F)F)c1	/	-27.2	-26.8%	-0.3%	?	?
CCOC(=O)C(=NO)C1=CSC2=NNC(C)(C)N12	/	-0.8	-66.0%	-16.9%	20.6µM*	?
O=C(CCCC(=O)N1CCN(c2ccc([N+](=O)[O-])cc2)CC1)c1ccccc1	4.3%	?	19.5%	1.6%	10.3µM*	?
CO[C@@H]1COC(=O)C/C=C\[C@H](C)COC(=O)[C@H](Cc2ccccc2)NC(=O)C/C=C\[C@H]1C	2.6%[21 µM]	/	/	/	/	/
CCCN(C(=O)CCc1nc(-c2ccc(OC)cc2)no1)c1ccccc1F	-2.5%	/	-28.0%	?	16.4µM*	?
Cc1cc(C)cc(N=c2c([N+](=O)[O-])nn(-c3ccc(Cl)cc3)n2O)c1	7.9%	5.5	-4.2%	-20.8%	14.6µM*	9.2µM*
CN1CCCC2(CCN(C(=O)c3cccn3C)CC2)C1	/	/	/	/	-11.1%	16.3%
NC(=O)c1ccc(NC(=O)CSC(=O)c2ccccc2)cc1	0.8%	11.0	-12.7%	0.2%	-3.5%	-1.3%
O=C(NCCc1ccccc1)c1cccc(Br)n1	9.2%	/	/	/	/	/
COc1ccccc1Oc1cn[nH]c1-c1ccc(O)cc1O	/	16.7	-8.5%	-23.5%	20.6µM*	-24.9%
O=C1CCCC2=C1CC(C(=O)OCc1ccccc1)C(=O)N2Cc1ccccc1 (configuration not stated)	/	31.0	-23.7%	?	-2.4%	-15.9%
CC1=C(c2ccc(F)cc2)S(=O)(=O)NC1=NCc1ccccc1Cl	2.6%	/	-22.7%	?	-29.7%	-23.4%
CC/C=C\CC[C@H](O)C1=CCCCC1=O	7.9%[21 µM]	/	/	/	/	/
Cc1ccc(NC(=O)c2oc3ccccc3c2NC(=O)C2CCCO2)cc1C (configuration not stated)	3.6%	-5.5	-31.3%	17.4%	8.2µM*	10.3µM*
CCO[C@@H]1OC(C(=O)NCc2nc3ccccc3[nH]2)=C[C@H](c2cn(C(C)=O)c3ccccc23)[C@H]1CCCO	9.0%	?	-14.4%	-23.0%	16.4µM*	?
CCCCC/C=C\C/C=C\C/C=C\CC1OC1CCCC(=O)O (configuration not stated)	8.5%	/	/	/	/	/
O=C(CSc1nc2ccccc2nc1Cc1ccc(Cl)cc1)N1CCN(c2ccccc2F)CC1	0.0%	/	3.5%	-15.7%	20.6µM*	16.4µM*
O=C(N/N=C/c1ccc(O)cc1)c1[nH]c2ccc(Br)cc2c1-c1ccccc1	2.7%	122.3	-43.7%	11.2µM*	2.91µM*	3.66µM*
SMILES	TDP1 inh	IL-1B inflam inh	HepG2 viability	TGFb inhibitor	DT40 TDP1 no CPT	TDP1 cell CPT
O=C(CN(c1ccccc1F)S(=O)(=O)c1ccccc1)N1CCCCCC1	-2.3%	?	6.2%	5.0%	?	?
CCCC(=O)Nc1ccc2nc(SCCOc3ccccc3)sc2c1	-0.5%	/	-8.1%	19.1%	?	-16.7%
C#CCN(C1CCCC1)S(=O)(=O)C=C	/	/	-65.3%	-19.5%	?	?
COc1ccc2cc(CN(Cc3ccco3)C(c3nnnn3C3CCCCC3)C(C)C)c(=O)[nH]c2c1 (configuration not stated)	-1.0%	3.9	1.5%	-5.1%	?	23.1µM*
O=C(Nc1ccccc1)Nc1nnc(Cc2ccccc2F)s1	1.5%	5.8	2.3%	-10.4%	-9.4%	5.9%
O=C(NNC(=S)Nc1ccc(Cl)c(Cl)c1)c1ccccn1	2.5%	101.1	-9.5%	1.8%	1.46µM*	2.91µM*
COc1ccccc1C(=O)Nc1cc(-c2ccc(C)cc2)no1	-8.6%	?	-30.3%	12.2%	13µM*!	?
CC(=O)c1ccc(-c2ccc(C3C4C=CCCC4(C)C(=O)N3Cc3ccccc3)c(F)c2)cc1 (configuration not stated)	5.6%	/	-8.2%	?	/	/
CCCCn1c(N)c(N(CCOC)C(=O)COC(=O)C(C)Oc2ccc(Cl)cc2)c(=O)[nH]c1=O (configuration not stated)	/	-12.9	-2.0%	-29.3%	2.3%	-29.2%

Assay outcomes (PubChem)
